# Laboratory results taken from PubChem BioAssay AID1347076 (National Center for Advancing Translational Sciences (NCATS), 2019).
# The whole screen tested about 400,000 compounds, of which about 13,000 (3.2%) were called active. Roughly 18% stayed inconclusive and do not appear here. Calls come from the whole dose curve; as a rule, active = well fitted cell-killing curve with a large enough effect; inconclusive = small, poorly fitted or top-dose-only effect, or effect the other way; inactive = flat fitted curve, though single readings scatter. The list comes from a sample in which actives are over-represented; it also holds similar structures and randomly drawn compounds.
# Test: qHTS assay for MDR1-selective chemotherapeutics: Primary screen using the drug-selected MDR subline cells KB-V1; note: nearly all actives have a fitted effect of over 60% in size
# Settings: KB-V1 MDR cells viability, CellTiter-Glo, 72 h; series mostly up to 46.1 µM; activity change, negative = cytotoxicity: at the top concentration
# Method in brief: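 KB-V1 MDR subline cells in DMEM (phenol-red free, 10% FBS) exposed to compounds in qHTS concentration series for 72 h at 37 degrees C. Viability read by CellTiter-Glo luminescence; concentration-effect curves fitted after normalization and correction.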
# % is set by controls: 0 for no effect and ±100 for the full control effect; potency is the fitted concentration of half-maximal effect.
Compound,"activity change, negative = cytotoxicity",Potency
COC(=O)[C@@]12C[C@@H](CC(=O)NCCCCc3ccccc3)C(=O)N(CCc3ccc(OC)c(OC)c3)C1=CCC(C)(C)C2,,16.4 µM (active)
Cc1ccc(Cl)cc1N1CCN(C(=O)C2CCC(CNS(=O)(=O)c3cccs3)CC2)CC1 (stereo not given),,10.3 µM (active)
COc1ccc2[nH]c(=S)cc(C)c2c1,,14.6 µM (active)
Cc1nc2ccccc2nc1CC(O)(c1ccccc1)c1ccccc1,-13.9% (inactive),
CC1(C(=O)NS(=O)(=O)c2cccc(F)c2)CCN1C(=O)c1cccc2ccccc12 (stereo not given),5.37% (inactive),
CCOC(=O)c1cc2cc(C)ccc2[nH]1,0.803% (inactive),
O=C(Nc1cccc(-c2nc3ccccc3o2)c1)c1cccc(Br)c1,-1.06% (inactive),
O=C(OCc1ccccc1)N1CCC2CC1c1ccc(-c3ccc4c(c3)OCO4)cc12 (stereo not given),-16% (inactive),
O=C(Nc1ccccc1C(=O)N1CCCCCC1)c1ccccc1Cl,-6.29% (inactive),
CCC(C(=O)NC(C)(C)C)n1c(-c2ccccc2)nc2ccccc21 (stereo not given),-16.9% (inactive),
O=C(NC1CCCC1)C1c2ccccc2OCC(=O)N1CC(F)(F)F (stereo not given),-2.65% (inactive),
O=C(Nc1nnc(CCc2ccccc2)s1)C1CCCO1 (stereo not given),21% (inactive),
Cc1nc2ccccc2c(=O)n1NC(=O)c1ccccc1,19.9% (inactive),
COC(=O)C[C@H]1C=C[C@@H](NS(=O)(=O)c2ccc(C)cc2)[C@@H](CO)O1,6.54% (inactive),
CCCNC(=O)c1cc(C2CCCCN2S(=O)(=O)c2ccc(C#N)cc2)on1 (stereo not given),0.778% (inactive),
COc1cc(NC(=O)CCn2nc(C)cc2C)cc(OC)c1OC,4.5% (inactive),
Nc1ccc(/C=C/c2ccnc3ccccc23)c([N+](=O)[O-])c1,-13.2% (inactive),
COc1cc(C(=O)OC(C)C(=O)NCC2CCCCC2)cc(NC(=O)c2ccco2)c1OC (stereo not given),,20.6 µM (active)
O=C(c1ccccc1)N1N=C(c2ccccc2O)CC1c1ccc(Br)cc1 (stereo not given),2.17% (inactive),
CCc1ccc(OCCCn2c(CCCNC(=O)C3CCCCC3)nc3ccccc32)cc1,-0.972% (inactive),
Cc1ccn2c(-c3csc(Nc4ccc(C(=O)O)cc4)n3)c(C)nc2c1,-1.24% (inactive),
CCc1nc2ccc(C(=O)Nc3ccc(OC)c(OC)c3)cn2c1N(C)C(=O)c1cccc(OC)c1,3.04% (inactive),
CC(C)CCn1c(CN(C)Cc2ccccc2)nc2c1c(=O)n(C)c(=O)n2C,,9.2 µM (active)
CN1CCN(C(=O)c2ccc(-c3cc4nc(NCc5cccnc5)n(C)c(=O)c4s3)cc2)CC1,-13.5% (inactive),

Compound,"activity change, negative = cytotoxicity",Potency
N#CC1(Nc2ccc3c4c(cccc24)CC3)CCCCC1,10.3% (inactive),
CCOc1ccc(NC(=O)C2CCCN(C(=O)Nc3ccccc3)C2)cc1 (stereo not given),,14.6 µM (active)
CCCNC(=O)C1(C)CCCN(C(=O)c2cccc(OC(C)=O)c2C)C1 (stereo not given),3.99% (inactive),
Nc1nc2c(Br)ccc(Br)c2cc1C(=O)NCCc1ccccc1,-7.75% (inactive),
CC1(C(=O)NS(=O)(=O)c2cccc(F)c2)CCN1C(=O)Cc1cc(F)ccc1F (stereo not given),-1.01% (inactive),
COc1ccc(-c2ccc(C(=O)NC(C)C)c3occc23)c(C)c1,-4% (inactive),
Cc1ccc(OCCOc2cccc(/C=N/NC(N)=O)c2)cc1,1.37% (inactive),
CCN(CC)C(=O)CSc1nc2ccccc2o1,6.7% (inactive),
O=C1CC(c2ccccc2)CC2=C1C(c1ccco1)n1nc(C(F)(F)F)nc1N2 (stereo not given),0% (inactive),
CCCCC[C@H](C)N1C[C@@H](COCc2ccccc2)Oc2cc(N3CCC[C@@H]3CO)ccc2S1(=O)=O,13.8% (inactive),
CCCN(CC(=O)NC(=O)NC1CCCCC1)CC(=O)Nc1cc(Cl)ccc1Cl,,4.11 µM (active)
CCN(CC)CCN(C(=O)c1ccc(S(=O)(=O)N2CCOCC2)cc1)c1nc2cc3c(cc2s1)OCCO3,-7.69% (inactive),
CCc1nc2c(OCCC3CCCCC3)cccn2c1N(C)C(=O)c1ccco1,0.295% (inactive),
CN(C)c1ccc(/C=C/C(=O)c2ccc(C(C)(C)C)cc2)cc1[N+](=O)[O-],,18.4 µM (active)
Cc1ccc(NC(=O)C2(N3CCC3=O)CCCCC2)cc1,1.95% (inactive),
CCCCN(CC)C(=O)c1c[nH]c2ccc(S(=O)(=O)Nc3cccc(OC)c3)cc2c1=O,0.646% (inactive),
COc1ccc(CC(=O)Nc2ccc(-c3nc4ccccc4s3)c(C)c2)cc1,11.6% (inactive),
Cc1ccc(C(=O)Nc2ccc(OCc3cc(=O)n4c5c(sc4n3)CCCC5)cc2)cc1,-2.43% (inactive),
COC(=O)Nc1nc2ccc(Sc3ccccc3)cc2[nH]1,,1.16 µM (active)
C[C@@H]1CN([C@H](C)CO)C(=O)CCCn2cc(nn2)CO[C@H]1CN(C)S(=O)(=O)c1ccc(Oc2ccccc2)nc1,-17.3% (inactive),
COc1ccc(C2=Nc3ccccc3NC(=O)C2N(C(=O)c2cc3ccccc3[nH]2)c2ccccc2)cc1 (stereo not given),11% (inactive),
COc1cccc(-c2ccc(SCC(=O)N3CCN(c4ccccc4)CC3)nn2)c1,,14.6 µM (active)
CC(=O)Nc1ccc(NC(=O)[C@@H](NC(=O)c2cccc(C)c2)C(C)C)cc1,-7.26% (inactive),
CC(=O)Nc1cncc(-c2ccccc2CO)n1,5.41% (inactive),

Compound,"activity change, negative = cytotoxicity",Potency
COc1cccc(-c2cnc3c(NC(C)=O)cc(-c4cc(F)ccc4OC)cn23)c1,,7.31 µM (active)
Cn1c(=O)[nH]c(=O)c2c1nc(CN(Cc1ccccc1)Cc1ccccc1)n2CCN1CCOCC1,,6.51 µM (active)
O=C(CSc1nnc(-c2cccnc2)n1CCc1ccccc1)NCc1ccccc1,-3.79% (inactive),
Cc1cc2c(=O)n(C)c(SCC(=O)c3cc4ccccc4o3)nc2s1,0% (inactive),
Cc1ccc(C(=O)NC2CCN(C(=O)Nc3ccc(F)cc3)CC2)cc1,0% (inactive),
Cc1ccc2sc(N(Cc3cccnc3)C(=O)C3COc4ccccc4O3)nc2c1C (stereo not given),-11.2% (inactive),
CC(C)N1C(=O)c2ccccc2NC(=O)C1C(=O)NCc1cccs1 (stereo not given),7.86% (inactive),
O=C(CN1C(=O)c2cccc3cccc1c23)Nc1ccccc1,-9.9% (inactive),
CC(=O)C1=CCC(c2ccccc2)N(S(=O)(=O)c2ccc(C)cc2)C1 (stereo not given),4.38% (inactive),
COc1ccc(C)cc1NC(=O)COCc1cc(-c2cccs2)on1,-7.37% (inactive),
CC(=O)c1ccc(NC(=O)CSc2nc(-c3ccccc3F)nc3c2c(=O)n(C)c(=O)n3C)cc1,27.3% (inactive),
C=CCOC(=O)c1ccccc1C(=O)OCC=C,28.4% (inactive),
CCOC(=O)c1c(C)[nH]c(C)c1S(=O)(=O)N1CCCC(C(=O)NCc2ccccc2Cl)C1 (stereo not given),27.7% (inactive),
CN(C)c1nc(N)nc(CSc2nnnn2-c2cccc3ccccc23)n1,,6.51 µM (active)
CCCC/C=C/c1cccc2nncn12,5.91% (inactive),
CN(C)c1ccc(NC(=O)CSc2nc(-c3ccco3)cc(C(F)(F)F)n2)cc1,-4.3% (inactive),
CC(=O)c1ccccc1NC(=O)C1CC(=O)N(c2ccc3c(c2)OCCO3)C1 (stereo not given),,16.4 µM (active)
OC(CNCC1CCCO1)Cn1c2ccc(Br)cc2c2cc(Br)ccc21 (stereo not given),,23.1 µM (active)
COc1ccc(CCNC(=O)c2cc(-c3ccc4c(c3)OCO4)on2)cc1OC,-20.7% (inactive),
CCN(CC)c1ccc(/C=C/c2c(C)cnc3ccc(C)cc23)cc1,-20.4% (inactive),
O=C(CSc1ccccc1)Nc1cccc(S(=O)(=O)N2CCCCC2)c1,3.31% (inactive),
CCOc1ccc(S(=O)(=O)N2CCN(C(=S)NCC3CCCO3)CC2)cc1 (stereo not given),-3.32% (inactive),
CCCCCNC(=O)C1C(=O)Nc2ccccc2C(=O)N1C(C)(C)C (stereo not given),-14.7% (inactive),
C=CCn1c(SCC(=O)c2ccc(Br)cc2)nnc1C(C)NC(=O)Cc1ccc(OC)cc1 (stereo not given),0.852% (inactive),

Compound,"activity change, negative = cytotoxicity",Potency
CC(C)n1ncc2c(C(=O)Nc3ccc(CC#N)cc3)cc(C3CC3)nc21,-15.1% (inactive),
CCC(C)N1C(=O)S/C(=C/c2ccc(Sc3nc4ccccc4[nH]3)o2)C1=O (stereo not given),,5.17 µM (active)
CCN(CC)c1nc(C#N)nc(OC)n1,-5.8% (inactive),
O=C(c1cc(=O)c2ccccc2o1)N1CCN(c2ccccc2)CC1,-1.8% (inactive),
O=C(CSc1nc2ccccc2c(=O)n1Cc1ccc(F)cc1)NCC1CCCO1 (stereo not given),-5.78% (inactive),
N=c1c2c3c(sc2ncn1N)CCCCC3,9.63% (inactive),
COc1ccc(-c2ccc(CN3C(C(C)C)C(=O)N(Cc4cn(CC5CCCCC5)nn4)CCS3(=O)=O)cc2)cn1 (stereo not given),-16.7% (inactive),
CN(C)C(CNC(=O)c1cc(Br)c(Br)s1)c1ccco1 (stereo not given),10.7% (inactive),
Cc1nn(-c2ccccc2)c(C)c1/C=N/NC(=O)CSc1nc2ccccc2c(=O)n1-c1ccccc1,-1.83% (inactive),
CCc1ccc(-c2nn3c(C)nnc3s2)cc1NC(=O)c1ccc(-c2cccc(Cl)c2)o1,-9.55% (inactive),
COC(=O)C[C@@H]1C=C[C@@H](NS(=O)(=O)c2cccc(OC)c2)[C@@H](CO)O1,-3.47% (inactive),
CC1=C(C(=O)N2CCOCC2)CC(CC(=O)NCC2CCCCC2)C(=O)N1Cc1ccc(F)cc1 (stereo not given),7.51% (inactive),
O=C(NCC(O)c1nc2ccccc2[nH]1)c1ccc(Br)cc1 (stereo not given),20.8% (inactive),
CN(C)c1cccc(C(=O)Nc2nc3ccc(S(=O)(=O)NC(C)(C)C)cc3s2)c1,,20.6 µM (active)
O=c1[nH]c(CN2CCOCC2)nc2cc(Cl)ccc12,-7.03% (inactive),
CC(C)(C)S(=O)N1Cc2cc(C(=O)NCCCN3CCOCC3)nc(-c3cccc(-c4cc5ccccc5o4)c3)c2[C@H]1CCO (stereo not given in full),-18.9% (inactive),
CC(=O)Nc1ccc(-c2ccnc3c2CC(C(=O)NC(C)C)O3)cc1 (stereo not given),-3.89% (inactive),
CC1(Cc2ccccc2C#N)C(=O)Nc2ccc(-c3ccc4[nH]ccc4c3)cc21 (stereo not given),,6.51 µM (active)
Cc1ccc(NC(=O)Cn2cccc2C2=NC(c3ccccc3)CO2)c(C)c1 (stereo not given),,16.4 µM (active)
CC(Oc1ccc(Br)cc1)C(=O)NCC(c1ccco1)N1CCCCC1 (stereo not given),,14.6 µM (active)
Cc1ccc(S(=O)(=O)N/N=C\c2cc3c(cc2[N+](=O)[O-])OCO3)cc1,-14.7% (inactive),
CC1(C(=O)NCc2ccc3c(c2)OCO3)CCN1CCc1ccccc1 (stereo not given),-10.2% (inactive),
O=C(N/N=C/c1cccc(OCc2ccccc2)c1)c1ccc(Br)o1,-19.2% (inactive),
